Assay results: PubChem BioAssay (NCATS)
Records with an inconclusive call do not appear. Calls of active or inactive are those of the source. The call rests on the fitted dose curve; in most records, active means well fitted inhibition curve with a large enough effect; inconclusive means small, poorly fitted or top-dose-only effect; inactive means no such curve, though single readings can be large or run the other way.

Test: qHTS assay for measurement of the activity of small molecule inhibitors on Zika virus induced Caspase-3 activity in human iPSC derived neural progenitor cells (hNPCs) (AID 1224857); further: nearly all actives have a fitted effect of over 65% in size
Conditions: hNPCs ZIKV-induced caspase-3/7, Caspase-Glo luminescence, 6 h; series mostly up to 45.7 µM; activity change, negative = inhibition: at the top concentration
Source text: National Center for Advancing Translational Sciences [NCATS]
Johns Hopkins University School of Medicine
Increase in the Caspase-3 activity indicates an activation of apoptosis cell death pathway caused by Zika virus infection in certain types of neuronal cells including human neural progenitor cells (hNPCs), astrocytes, and astrocytoma cell line (SNB-19). This cell-based caspase-3 activity assay measures the increased caspase-3 activity in the human iPSC derived neural progenitor cells (hNPCs) after a 6-hour Zika virus infection with a luminescence readout. A decrease in the luminescence signal in this assay by small molecule treatment indicates an inhibitory effect of that small molecule on the Zika virus induced caspase-3 activity that may correlate with its effect on reduction of Zika virus caused cell death.
The medium for hNPCs consists of DMEM/F12, N2 supplement (ThermoFisher, Cat.# 17502048), NEAA (ThermoFisher, Cat. # 11140050), 2 ug/ml heparin, 2 uM cyclopamine, and B27 (ThermoFisher, Cat. # 17504044). A Caspase-Glo 3/7 assay kit (catalog number G8092; Promega, Madison, WI) was used to detect caspase-3 activity induced by Zika virus infection in human cells. The reagent mixture was reconstituted as described in the protocol from the manufacturer. Polystyrene tissue culture treated and PDL coated white plates were obtained from Greiner Bio-One (Monroe, NC). Cells were seeded in 384- or 1536-well assay plates and cultured at 37 C with 5% CO2 for 16 to 20 hours. The typical cell seeding density in the 1536-well plate assay is 350 cells/well in 3 ul medium for hNPCs in tissue culture treated plates. Compounds were added to cells and incubated for one hour before addition of ZIKV solution to cells (2 FFU/cell). After incubation at 37 C with 5% CO2 for 6 hours, the reagent mixture of Caspase-Glo 3/7 assay kit was added to each well, followed by incubation at room temperature for 30 minutes. The luminescence intensity of the assay plates was measured using a ViewLux plate reader (PerkinElmer). Data were normalized by using the cell-containing wells without ZIKV as a negative control (0% induction of caspase 3/7 activity) and wells containing ZIKV infected cells (Caspase-3 activity induced) as a positive control (100% induction of caspase 3 activity). The percentage inhibitions of the increased Caspase-3 activity by small molecule inhibitors were then calculated.
Potency means the concentration at half of the fitted maximal effect.

Structure (SMILES) | activity change, negative = inhibition | Potency
COc1ccc(C=Cc2cc(OC)c(OC)c(OC)c2)cc1O | -0.196% (inactive) | 
COc1cc2ncnc(Nc3ccc(F)c(Cl)c3)c2cc1NC(=O)C=CCN1CCCCC1 | 40.8% (inactive) | 
CCOc1ccccc1OCCNC(C)Cc1ccc(OC)c(S(N)(=O)=O)c1 (stereo not given) | -5.44% (inactive) | 
C1=CCOCc2cc(ccc2OCCN2CCCC2)Nc2nccc(n2)-c2cccc(c2)OCC1 | 28.6% (inactive) | 
CCn1nnc2c(N3CCOCC3)nc(-c3ccc(NC(=O)Nc4ccc(C(=O)N5CCN(C)CC5)cc4)cc3)nc21 | 47% (inactive) | 
CC1COC2(CCN(c3nc(=O)c4cc(C(F)(F)F)cc([N+](=O)[O-])c4s3)CC2)O1 (stereo not given) | 22.3% (inactive) | 
CC1(O)CC(c2nc(-c3ccc4ccc(-c5ccccc5)nc4c3)c3c(N)nccn23)C1 (stereo not given) | 39.8% (inactive) | 
CCN1CCN(CC(=O)Nc2ccc(-c3cccc4c(=O)cc(N5CCOCC5)oc34)c3sc4ccccc4c23)CC1 | 70.5% (inactive) | 
Cc1coc2c1C(=O)C(=O)c1c-2ccc2c1CCCC2(C)C | 20% (inactive) | 
COc1cc(Nc2ncc(F)c(Nc3ccc4c(n3)N(COP(=O)(O)O)C(=O)C(C)(C)O4)n2)cc(OC)c1OC | 20.7% (inactive) | 
Cc1nc(N)ncc1-c1nc(N2CCOCC2)c2sc(C(C)(C)O)cc2n1 | 11.1% (inactive) | 
C[C@]12CC[C@H](O)CC1=CCC1C2CC[C@]2(C)C(n3cnc4ccccc43)=CCC12 (stereo not given in full) | -12.8% (inactive) | 
Cc1nc2ccc(CN(C)c3ccc(C(=O)N[C@@H](CCC(=O)O)C(=O)O)s3)cc2c(=O)[nH]1 | -5.78% (inactive) | 
CNC(=O)c1c(F)cccc1Nc1nc(Nc2cc3c(cc2OC)CCN3C(=O)CN(C)C)nc2[nH]ccc12 | -17.3% (inactive) | 
CCn1cc(-c2ccnc3[nH]c(-c4cccc(CN(C)C)c4)cc23)c(-c2ccc(NC(=O)N(C)C)cc2)n1 | 58.1% (inactive) | 
C[C@H]1C[C@@H]2[C@@H]([C@@H](O)C[C@@]3(C)[C@H]2CC[C@]3(O)C(=O)CO)[C@@]2(C)C=CC(=O)C=C12 | 2.4% (inactive) | 
CCOc1cc2ncc(C#N)c(Nc3ccc(F)c(Cl)c3)c2cc1NC(=O)C=CCN(C)C | -8.39% (inactive) | 
Clc1cccc(-n2nnnc2NCc2ccccc2Oc2ccccn2)c1Cl | 39.9% (inactive) | 
COC(=O)[C@]12CCC(C)(C)C[C@@H]1[C@@H]1C(=O)C=C3[C@@]4(C)C=C(C#N)C(=O)C(C)(C)[C@@H]4CC[C@@]3(C)[C@]1(C)CC2 | -2.34% (inactive) | 
CC(C)c1cc(C(=O)N2Cc3ccc(CN4CCN(C)CC4)cc3C2)c(O)cc1O | 1.44% (inactive) | 

Structure (SMILES) | activity change, negative = inhibition | Potency
Cc1ccc(NC(=O)C2(c3ccc4c(c3)OC(F)(F)O4)CC2)nc1-c1cccc(C(=O)O)c1 | -1.15% (inactive) | 
OCc1ccc(-c2ccc(-c3ccc(CO)s3)o2)s1 |  | 26.4 µM (active)
O=c1c2ccccc2nc2n1CCc1c-2[nH]c2ccccc12 |  | 13.2 µM (active)
c1nc2nc(Nc3ccc(N4CCOCC4)cc3)nc(NC3CCCCC3)c2[nH]1 | 15.4% (inactive) | 
Cc1c(CN2CCN(S(C)(=O)=O)CC2)sc2c(N3CCOCC3)nc(-c3cnc(N)nc3)nc12 | 71.3% (inactive) | 
O=C(C=Cc1cccc(S(=O)(=O)Nc2ccccc2)c1)NO | 74.8% [at 92.8 µM] (inactive) | 
COc1cccc(Nc2c(C(N)=O)cnc3c(C)cc(S(=O)(=O)c4cccc(C(=O)N(C)C)c4)cc23)c1 | 45.2% [at 20.5 µM] (inactive) | 
Cc1cnc(Nc2ccc(F)cc2Cl)nc1-c1c[nH]c(C(=O)N[C@H](CO)c2cccc(Cl)c2)c1 | -3.41% (inactive) | 
CS(=O)(=O)c1ccc(-c2cnc(N)c(C(=O)Nc3ccccc3)n2)cc1 | 27.5% (inactive) | 
COc1cccc2c(NCc3ccccc3)nc(-n3c(N)nc4ccccc43)nc12 | -0.887% (inactive) | 
CCN(CC)CCCCNc1ncc2cc(-c3cc(OC)cc(OC)c3)c(NC(=O)NC(C)(C)C)nc2n1 | 27.8% (inactive) | 
C[C@@H](Oc1cc(-n2cnc3ccc(CN4CCN(C)CC4)cc32)sc1C(N)=O)c1ccccc1C(F)(F)F | 62.5% (inactive) | 
CNC(=O)c1nn(C)c2c1C(C)(C)Cc1cnc(Nc3ccc(N4CCN(C)CC4)cc3)nc1-2 | 38.3% (inactive) | 
C#Cc1cccc(Nc2ncnc3cc(OC)c(OCCCCCCC(=O)NO)cc23)c1 | 28.4% (inactive) | 
CC(C)(O)CCc1ccc(OCc2cc(-c3cccc(OC(F)F)c3)c3ncccc3c2)cc1 | 36.1% (inactive) | 
CCN1CCN(Cc2ccc(-c3cc4c(N[C@H](C)c5ccccc5)ncnc4[nH]3)cc2)CC1 | 3.81% (inactive) | 
CNC(=O)c1ccc(N2C(=S)N(c3cnc(C#N)c(C(F)(F)F)c3)C(=O)C23CCC3)cc1F | 14.4% (inactive) | 
CN[C@H]1CCc2cc(OC)c(OC)c(OC)c2-c2ccc(OC)c(=O)cc21 | 10.3% (inactive) | 
CNC(=O)CN1CCC(Oc2cc3c(Nc4cccc(Cl)c4F)ncnc3cc2OC)CC1 | -3.8% (inactive) | 
CC[C@H]1CN2CCc3cc(OC)c(OC)cc3[C@H]2C[C@@H]1C[C@@H]1NCCc2cc(OC)c(OC)cc21 | -0.399% (inactive) | 
